Test results taken from PubChem BioAssay AID1159580 (chemical genetic matrix, 2015).
Several values for one entry are separate records, joined by “and”; a condition that tells them apart may be missing. Equal entries are not always repeated. The whole screen tested about 5,500 compounds, of which about 2,000 (36%) were called active. Inconclusive results (about 18%) are left out. Cut-off read from the data, not from the text of the source: active = normalized growth mostly below about 0.91 (no sharp cut-off); inconclusive = no clear call, values can overlap the other calls; inactive = mostly above about 0.92. This is one part of the list.

Assay: chemical genetic growth profiling, strain panel (AID 1159580);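 note: tested at 20 µM; growth read once vehicle control cultures reached saturation at 30 °C; 1 = growth at the plate median or of vehicle wells; lower values mean less growth of the strain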
Conditions: S. cerevisiae deletion strains, growth OD

Measured: normalized growth

CCOC(=O)c1c(C)cc(OC)cc1O
inactive: locus YAL013W, strain DEP1, active compounds read low 1 | locus YAL021C, strain ccr4, active compounds read low 1.02 | locus YAL026C, strain drs2, active compounds read low 0.977 | locus YAL030W, strain snc1, active compounds read low 0.962 | locus YBL061C, strain skt5, active compounds read low 0.981 | locus YBR009C, strain hhf1, active compounds read low 0.962 | locus YBR021W, strain FUR4, active compounds read low 0.971 | locus YBR023C, strain chs3, active compounds read low 0.97 | locus YBR171W, strain sec66, active compounds read low 0.934 | locus YBR229C, strain ROT2, active compounds read low 1 | locus YBR231C, strain swc5, active compounds read low 0.987 | locus YBR279W, strain paf1, active compounds read low 0.993 | locus YCL011C, strain gbp2, active compounds read low 0.975 | locus YCL016C, strain dcc1, active compounds read low 0.971 | locus YCL029C, strain bik1, active compounds read low 0.949 | locus YCL061C, strain MRC1, active compounds read low 0.972 | locus YCL069W, strain vba3, active compounds read low 0.969 | locus YCR088W, strain abp1, active compounds read low 0.953 | locus YDL005C, strain med2, active compounds read low 1.01 | locus YDL035C, strain GPR1, active compounds read low 0.983 | locus YDL040C, strain nat1, active compounds read low 0.959 | locus YDL074C, strain BRE1, active compounds read low 0.955 | locus YDL101C, strain DUN1, active compounds read low 1.01 | locus YDL134C, strain PPH21, active compounds read low 0.996 | locus YDL185W, strain tfp1, active compounds read low 0.984 | locus YDL192W, strain arf1, active compounds read low 0.942 | locus YDR001C, strain nth1, active compounds read low 0.96 | locus YDR069C, strain doa4, active compounds read low 0.999 | locus YDR150W, strain NUM1, active compounds read low 1.01 | locus YDR159W, strain sac3, active compounds read low 0.926 | locus YDR162C, strain NBP2, active compounds read low 1.01 | locus YDR195W, strain ref2 1.1 | locus YDR297W, strain sur2, active compounds read low 0.975 | locus YDR334W, strain swr1, active compounds read low 0.979 | locus YDR335W, strain msn5, active compounds read low 0.991 | locus YDR388W, active compounds read low 0.958 | locus YEL003W, strain gim4, active compounds read low 0.964 | locus YEL037C, strain rad23, active compounds read low 0.978 | locus YEL061C, strain CIN8 (second series), active compounds read low 0.962 | locus YEL061C, strain CIN8, active compounds read low 0.989 | locus YER015W, strain faa2, active compounds read low 0.991 | locus YER016W, strain bim1, active compounds read low 0.975 | locus YER111C, strain swi4, active compounds read low 0.985 | locus YER155C, strain BEM2, active compounds read low 0.985 | locus YER167W, strain BCK2, active compounds read low 0.935 | locus YFR010W, strain ubp6, active compounds read low 0.99 | locus YGL078C, strain dbp3, active compounds read low 0.963 | locus YGL086W, strain mad1, active compounds read low 0.943 | locus YGL167C, strain pmr1, active compounds read low 0.973 | locus YGL173C, strain kem1, active compounds read low 0.985 | locus YGL227W, strain vid30, active compounds read low 0.963 | locus YGL240W, strain doc1, active compounds read low 0.903 | locus YGL248W, strain PDE1, active compounds read low 1 | locus YGL253W, strain hxk2, active compounds read low 0.994 | locus YGR078C, strain PAC10, active compounds read low 0.965 | locus YGR135W, strain pre9, active compounds read low 0.912 | locus YGR229C, strain SMI1, active compounds read low 0.972 | locus YGR252W, strain gcn5, active compounds read low 0.918 | locus YHR013C, strain ard1, active compounds read low 0.969 | locus YHR027C, strain rpn1, active compounds read low 0.988 | locus YHR030C, strain SLT2, active compounds read low 0.983 and 0.948 | locus YHR079C, strain IRE1, active compounds read low 0.956 | locus YHR094C, strain hxt1, active compounds read low 0.946 | locus YHR129C, strain ARP1, active compounds read low 0.983 | locus YHR142W, strain chs7, active compounds read low 0.918 | locus YHR200W, strain rpn10, active compounds read low 0.926 | locus YIL066C, strain RNR3, active compounds read low 1 | locus YIL073C, strain SPO22, active compounds read low 0.891 | locus YIR030C, strain dcg1, active compounds read low 0.94 | locus YJL092W, strain hpr5, active compounds read low 0.96 | locus YJL095W, strain BCK1 (second series), active compounds read low 0.976 | locus YJL095W, strain BCK1, active compounds read low 0.951 and 0.943 | locus YJL115W, strain asf1, active compounds read low 0.981 | locus YJL129C, strain trk1, active compounds read low 0.933 | locus YJL134W, strain LCB3, active compounds read low 0.988 | locus YJL154C, strain vps35, active compounds read low 0.97 | locus YJL166W, strain qcr8, active compounds read low 0.97 | locus YJL168C, strain set2, active compounds read low 0.959 | locus YJL187C, strain SWE1 (second series), active compounds read low 1 | locus YJL187C, strain SWE1, active compounds read low 0.979 | locus YJR043C, strain POL32, active compounds read low 0.921 | locus YJR066W, strain TOR1, active compounds read low 0.9
active: locus YDR101C, strain arx1, active compounds read low 0.917 | locus YDR137W, strain rgp1, active compounds read low 0.784 | locus YDR318W, strain mcm21, active compounds read low 0.902 | locus YDR392W, strain spt3, active compounds read low 0.724 | locus YDR502C, strain sam2, active compounds read low 0.921 | locus YER110C, active compounds read low 0.899 | locus YER155C, strain BEM2 (second series), active compounds read low 0.609 | locus YHR079C, strain IRE1 (second series), active compounds read low 0.912 | locus YIL125W, strain kgd1, active compounds read low 0.929 | locus YJL164C, strain tpk1, active compounds read low 0.911
